Bioassay records from PubChem.
Shown are actives, neighbours in structure and some others; about 32% of the full set was active somewhere.
PostGolgi yeast = growth inhibition of a yeast mutant, post-Golgi transport screen; post-Golgi transport phenotypic cell assay; inhibition, % at 10 µM; 98,000 tested, 0.9% active; AID 739;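 further: yeast cells grown in 1536-well plates; yeast grown about 18 h at 30C before absorbance read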
CYP2C9 activ = increases human cytochrome P450 2C9 activity | P11712 | recombinant CYP2C9, luciferin-H conversion, luminescence; active compounds read high; factor 1 = untreated enzyme, 0 = blocked | activation factor at 5 µM | 96,000 tested, 1.4% active | AID 1024;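 active means activation factor of 2 or more for CYP2C9 at a 5 µM dose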
Target sequence (P11712 whole entry, looked up): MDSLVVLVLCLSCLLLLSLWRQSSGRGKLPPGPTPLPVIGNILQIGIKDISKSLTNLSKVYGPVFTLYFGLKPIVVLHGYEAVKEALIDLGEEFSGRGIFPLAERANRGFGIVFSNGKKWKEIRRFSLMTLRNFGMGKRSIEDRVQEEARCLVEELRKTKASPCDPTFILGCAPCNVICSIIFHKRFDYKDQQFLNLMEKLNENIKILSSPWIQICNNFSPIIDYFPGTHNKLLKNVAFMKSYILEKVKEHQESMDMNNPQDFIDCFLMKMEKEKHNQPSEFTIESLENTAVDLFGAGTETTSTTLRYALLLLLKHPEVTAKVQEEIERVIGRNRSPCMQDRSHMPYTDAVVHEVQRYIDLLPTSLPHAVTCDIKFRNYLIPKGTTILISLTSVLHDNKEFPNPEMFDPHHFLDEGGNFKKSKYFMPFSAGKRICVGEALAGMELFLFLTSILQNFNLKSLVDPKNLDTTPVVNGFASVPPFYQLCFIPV
CYP2C19 inh = human CYP2C19 inhibition; AID 778; CYP2C19 Supersomes, luciferin-H EGE luminescence, 30 min; inhibition, % at 5 µM; 96,000 tested, 21% active;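 active means CYP2C19 inhibition above a set limit at 5 µM in the primary screen, cut at about 50% in these data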
CYP2C9 inhib = human CYP2C9 inhibition; CYP2C9 Supersomes, luciferin-H conversion, luminescence; inhibition, % at 5 µM; 96,000 tested, 20% active;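 active means blocking of liver enzyme CYP2C9 beyond about 50% at 5 µM, limit read from the data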
PostGolgi ctrl = growth of the yeast control strain, post-Golgi counter-screen; efflux-deficient yeast background strain, growth absorbance A615, 16 h; inhibition, % at 10 µM; 98,000 tested, 5% active; AID 738
CYP2C19 act = increases human CYP2C19 enzyme activity | activation factor at 5 µM | 96,000 tested, under 10 active | P33261 | AID 1025 | recombinant CYP2C19, luciferin-H EGE luminescence; active compounds read high; 0 = fully inhibited enzyme, 1 = untreated enzyme;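 active means activation factor of at least 2 at 5 µM in the primary screen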
Of the large screens only hits and unclear results are named; the others gave an inactive call. Unless noted, no stated cut-off is given here; in the data, active means inhibition above about 30%; inactive means the rest.

CCOC(=O)N1CCC(NC(=O)C2CCCN(S(C)(=O)=O)C2)CC1 (stereo not drawn)	PostGolgi ctrl 35.7
CCOc1cc(-c2nc(-c3ccccc3)c(-c3cc([N+](=O)[O-])ccc3C)[nH]2)ccc1O	CYP2C9 inhib 57
CCN(CC)CC(C)(C)NS(=O)(=O)c1ccc(Cl)cc1	none
CCC(=O)c1ccccc1OCCCn1cncn1	CYP2C19 inh 90
CCC(C)(C)n1c(=O)[nH]c2c(c1=O)CCC2	none
Cc1ccc(CNC(=O)c2nc3nc(C)cc(C)n3n2)cc1	none
CCOC(=O)C1CCCN(C2CC(=O)N(c3cccc(C(F)(F)F)c3)C2=O)C1 (stereo not drawn)	none
CCCNC(=S)Nc1ccc(Nc2ccccc2)cc1	none
Cc1cc(SCC(=O)NC(=O)NCc2ccco2)nc2c(C)cccc12	none
CC1CCC/C(=N\NC(=O)COc2ccc(Cl)cc2Cl)C1 (stereo not drawn)	CYP2C19 inh 80
CC1Cc2ccccc2N1c1ncnc2nc[nH]c12 (stereo not drawn)	none
CCOc1cc(N2CCOCC2)c(OCC)cc1NC1=NCCCCC1	none
Cc1ccc(N2C(=O)CSC2c2cccnc2)cc1F (stereo not drawn)	none
CC(C(=O)O)n1c(C(F)(F)F)nc2ccccc21 (stereo not drawn)	none
COc1ccc(S(=O)(=O)Cc2ccc(C(=O)NCCc3ccc(S(N)(=O)=O)cc3)o2)cc1	none
C/C=C/c1ccc(OCCN2C(=O)NC(C)(C)C2=O)c(OC)c1	none
Cc1ccc(N/C=C(/C#N)c2ccsc2)cc1	CYP2C19 inh 64
COc1ccc(C(=O)OCC(=O)NCc2ccco2)cc1S(=O)(=O)N1CCN(c2cccc(Cl)c2)CC1	CYP2C19 inh 98, CYP2C9 inhib 96
c1ccc2sc(Cc3nnc4n3CCCCC4)nc2c1	PostGolgi ctrl 41
COC(=O)Cn1cnc2c(nnn2-c2ccc(C)cc2)c1=O	none
CC(=O)c1ccc(N2CCC(c3cc(-c4ccc(Cl)cc4)n[nH]3)CC2)c([N+](=O)[O-])c1	PostGolgi yeast 40.8, CYP2C19 inh 56.3, CYP2C9 inhib 56.9, PostGolgi ctrl 43.1
CCCN1CCC(NC(=O)Nc2ccc(F)cc2F)CC1	none
O=C(c1cc(-c2ccccc2)on1)N1CCCC1	none
COc1ccc2c(c1)c(N=O)c(O)n2C	none
CC(C)Nc1c(N)c(=O)oc2ccccc12	none
O=C(CSc1nnc(CCc2ccccc2)n1-c1ccc(Cl)cc1)NCc1ccccc1	CYP2C19 inh 84, CYP2C9 inhib 89
CCCOc1ccc(C(C)=O)cc1CSc1nc(O)cc(=O)[nH]1	CYP2C9 inhib 74.6
O=S(=O)(NCc1ccncc1)c1ccccc1	CYP2C19 inh 91
O=C1C(Cl)=C(NCC2CCCO2)C(=O)N1c1ccccc1 (stereo not drawn)	none
Cc1ccccc1C(=O)NC(C)c1ccc2c(c1)CCCC2 (stereo not drawn)	CYP2C9 activ 2.2
COc1cccc(N=C2SC(C(=O)Nc3ccc(F)cc3)CC(=O)N2C)c1 (stereo not drawn)	CYP2C19 inh 83, CYP2C9 inhib 99
Cc1ccc(Nc2nc(-c3sc(NC(=O)c4ccc([N+](=O)[O-])cc4)nc3C)cs2)cc1	none
Cc1ccc(NC(=O)c2ccc(OC(=O)c3cc4ccccc4o3)cc2)cc1	none
O=C(CSCc1ccccc1Cl)Nc1ccc2c(c1)OCCO2	CYP2C9 inhib 59.9
CCCCCCN=CC1=C(O)CC(C)(C)CC1=O	none
O=C(CN1CCC(n2nnc3cc(C(F)(F)F)ccc32)CC1)N1CCc2ccccc21	none
O=C(NCc1ccncc1)C12CC3CC(CC(C3)C1)C2	CYP2C19 inh 52.3
Cc1oc(-c2ccc(Cl)cc2)cc1-c1nn2c(-c3ccco3)nnc2s1	none (no result: PostGolgi yeast, PostGolgi ctrl)
N#Cc1c(-c2ccccc2)c(-c2ccccc2)nn(CC(=O)NNC(=O)Nc2ccccc2)c1=O	CYP2C9 inhib 53
CCOC(=O)C1=C(C)N=C2SC(C(=O)OC)=CC(=O)N2C1c1ccc(F)cc1 (stereo not drawn)	CYP2C19 inh 50
CCOc1ccccc1NC=C1C(=O)OC2(CCCCC2)OC1=O	CYP2C9 activ 2.6
Cc1ccc(NC(=O)CSc2nnc(COc3ccc(C#N)cc3)n2-c2ccccc2)cc1C	none
CCC(=O)Nc1ccccc1Oc1ccccc1	none
C/C(=N/NC(=O)CNc1ccc(C)cc1)c1ccc(Br)s1	none
COc1ccc(Cl)cc1NC(=O)C(C)Sc1n[nH]c(N)n1 (stereo not drawn)	CYP2C9 activ 2.3
O=C(Oc1ccc2c(c1)OCO2)c1ccc(Br)c(S(=O)(=O)N2CCOCC2)c1	none
COCCN(C(=O)Cc1cccs1)C(C(=O)NCc1ccc(OC)cc1)c1ccc(OC)cc1 (stereo not drawn)	CYP2C9 inhib 65
Cc1csc(Sc2nc3c(c(=O)[nH]c(=O)n3C)n2CCCc2ccccc2)n1	PostGolgi ctrl 45
